# Source: PubChem BioAssay
# The source made the active and inactive calls.
# Columns and labels:
# [1] = small molecules captured by biotinylated probe aFSTL3 – biochemical, small-molecule microarray, fluorescence 635/667, stem cell growth factor project, primary screen (AID 1064); conditions: higher = more signal;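 note: measures binding of the biotinylated anti-FSTL3 antibody to printed compounds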
# [2] = binders from COS7 lysate, DM2A8 probe, primary screen, torsin A project, cell lysate, small-molecule microarray, fluorescence 635/667 (AID 1065); conditions: higher = more signal, COS7 lysate expressing mutant human TOR1A
# [3] = small molecules captured by biotinylated probe aFGF2 – biochemical, small-molecule microarray, fluorescence 635/667, stem cell growth factor project, primary screen (AID 1067); conditions: higher = more signal;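 note: measures binding of biotinylated aFGF2 protein to printed compounds on slides; z-score merges feature fluorescence and signal-to-noise across triplicate slides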
# [4] = small molecules captured by biotinylated probe aFGF10 – biochemical, small-molecule microarray, fluorescence 635/667, stem cell growth factor project, primary screen (AID 1071); conditions: higher = more signal;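 note: score merges 667 nm spot intensity and signal to noise from triplicate slides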
# [5] = target: Neurogenic locus notch homolog protein 2 (Homo sapiens) (UniProt Q04721); assay: small molecules binding Notch2 protein – biochemical, small-molecule microarray, 635 nm fluorescence, stem cell growth factors, primary screen (AID 1073); conditions: higher = more signal
# [6] = target: Pro-neuregulin-1, membrane-bound isoform (Homo sapiens) (UniProt Q02297); assay: small molecules binding neuregulin-1 protein – biochemical, small-molecule microarray, fluorescence 635/667, psychiatric disease protein project, primary screen (AID 1075); conditions: NRG1 binding, 635 nm fluorescence, higher = more signal;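 note: score combines 667 nm spot fluorescence with signal to noise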
# [7] = system: Neuregulin-1 EGF-like domain; assay: small molecules binding NRG1 EGF domain – biochemical, small-molecule microarray, 635 nm fluorescence, primary screen (AID 1081); conditions: higher = more signal;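 note: binding of the protein to compounds printed on small-molecule microarray slides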
# [8] = FRG1 expression reporter modulators in myotubes – cell-based, C2C12 myotubes, firefly/Renilla luciferase, luminescence, FRG1 inhibition for FSHD, primary screen (AID 1084); conditions: FRG1 promoter luciferase, higher = more signal, called active from +8 up or from −8 down
# [9] = small molecules captured by biotinylated probe aFST – biochemical, small-molecule microarray, fluorescence 635/667, stem cell growth factor project, primary screen (AID 1086); conditions: higher = more signal;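 note: score merges 667 nm fluorescence with signal-to-noise of each printed compound spot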
# [10] = binders of probe aHhip on microarray, primary screen, stem cell growth factor project, biochemical, small-molecule microarray, fluorescence 635/667 (AID 1087); conditions: higher = more signal;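 note: score merges spot fluorescence at 667nm with spot signal to noise ratio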
# [11] = system: PRMT1 (protein arginine N-methyltransferase 1); assay: small molecules binding arginine methyltransferase PRMT1 – biochemical, small-molecule microarray, 635 nm fluorescence, primary screen (AID 1088); conditions: higher = more signal;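 note: binding of Prmt1 protein to compounds spotted on small-molecule microarray slides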
# [12] = growth effects on S. cerevisiae YJM789 – YJM789 clinical isolate, OD600, 24 h, basal, primary screen (AID 1089); conditions: higher = more signal, called active from +8 up or from −8 down;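 note: growth of clinical yeast isolate S. cerevisiae YJM 789 seeded 1000 cells per well; test concentration not given here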
# [13] = S. pombe growth modifiers, basal conditions – strain 972, OD600, 24 h, no modulator, primary screen (AID 1090);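 note: basal condition with compound alone and no growth modifier present; test concentration not given here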; conditions: S. pombe 972 growth, higher = more signal, called active from +8 up or from −8 down
# [14] = budding yeast growth modifiers under rapamycin – strain BY4716, OD600, 96 h, primary screen (AID 1091); note: test concentration not given here; conditions: S. cerevisiae BY4716 + rapamycin, higher = more signal, called active from +8 up or from −8 down
# [15] = target: Torsin-1A-interacting protein 2 (Homo sapiens) (UniProt Q8NFQ8); assay: small molecules binding lysate-expressed LULL1 – cell lysate, human LULL1 lysate, 635/667 nm fluorescence, primary screen (AID 1092); conditions: small-molecule microarray, hLULL1 lysate binding, 635 nm fluorescence; higher = more signal;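 note: probe is lysate of COS7 cells overexpressing human LULL1; score merges per-feature 667 nm fluorescence with signal-to-noise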
# [16] = optical density change of DRC41 E. coli – strain DRC41, OD650, 24 h, E. coli filamentation project, primary screen (AID 1093);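 note: MC1000 strain lacking acrAB efflux and sulA so SOS filamentation is blocked; test concentration not given here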; conditions: E. coli DRC41 growth, higher = more signal, called active from +8 up or from −8 down
# [17] = probe aLefty2 binding to arrayed compounds – biochemical, biotinylated probe, 635/667 nm fluorescence, primary screen (AID 1094); conditions: small-molecule microarray, higher = more signal;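 note: score merges spot fluorescence near 667 nm with spot signal-to-noise ratio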
# [18] = system: Noggin (protein binding on small-molecule microarray); assay: small molecules binding Noggin protein – biochemical, 635/667 nm fluorescence, primary screen (AID 1095); conditions: 635 nm fluorescence, higher = more signal;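 note: score merges 667 nm feature fluorescence with signal to noise over triplicate slides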
# [19] = target: Neurogenic locus notch homolog protein 3 (Homo sapiens) (UniProt Q9UM47); assay: small molecules binding NOTCH3 protein – biochemical, 635/667 nm fluorescence, primary screen (AID 1096); conditions: small-molecule microarray, 635 nm fluorescence, higher = more signal
# [20] = probe aEGFR binding to arrayed compounds – biochemical, biotinylated probe, 635/667 nm fluorescence, primary screen (AID 1097); conditions: small-molecule microarray, higher = more signal;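 note: probe is a biotinylated anti-EGFR antibody binding compounds printed on slides; score combines fluorescence near 667 nm and signal to noise of each spot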
# Chain of Pro-neuregulin-1, membrane-bound isoform (Homo sapiens) (Q02297 whole entry, looked up, the tested form may be a part, canonical isoform): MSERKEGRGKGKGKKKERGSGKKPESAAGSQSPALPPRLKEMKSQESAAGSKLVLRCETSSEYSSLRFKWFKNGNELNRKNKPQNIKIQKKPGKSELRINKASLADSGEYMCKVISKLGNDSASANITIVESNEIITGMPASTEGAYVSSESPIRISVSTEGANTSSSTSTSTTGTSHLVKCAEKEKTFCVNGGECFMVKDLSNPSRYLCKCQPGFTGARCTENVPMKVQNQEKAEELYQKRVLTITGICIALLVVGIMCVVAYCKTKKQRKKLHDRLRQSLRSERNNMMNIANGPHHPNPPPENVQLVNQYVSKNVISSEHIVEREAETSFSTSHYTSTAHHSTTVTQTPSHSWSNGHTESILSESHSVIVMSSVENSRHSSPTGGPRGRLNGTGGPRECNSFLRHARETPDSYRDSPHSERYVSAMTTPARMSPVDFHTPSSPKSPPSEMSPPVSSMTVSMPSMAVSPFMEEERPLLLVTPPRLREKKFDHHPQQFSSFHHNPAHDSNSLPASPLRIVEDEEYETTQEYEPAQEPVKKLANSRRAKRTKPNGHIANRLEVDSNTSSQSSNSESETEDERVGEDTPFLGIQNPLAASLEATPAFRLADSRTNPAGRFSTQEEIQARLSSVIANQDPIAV
# Chain of Torsin-1A-interacting protein 2 (Homo sapiens) (Q8NFQ8 whole entry, looked up): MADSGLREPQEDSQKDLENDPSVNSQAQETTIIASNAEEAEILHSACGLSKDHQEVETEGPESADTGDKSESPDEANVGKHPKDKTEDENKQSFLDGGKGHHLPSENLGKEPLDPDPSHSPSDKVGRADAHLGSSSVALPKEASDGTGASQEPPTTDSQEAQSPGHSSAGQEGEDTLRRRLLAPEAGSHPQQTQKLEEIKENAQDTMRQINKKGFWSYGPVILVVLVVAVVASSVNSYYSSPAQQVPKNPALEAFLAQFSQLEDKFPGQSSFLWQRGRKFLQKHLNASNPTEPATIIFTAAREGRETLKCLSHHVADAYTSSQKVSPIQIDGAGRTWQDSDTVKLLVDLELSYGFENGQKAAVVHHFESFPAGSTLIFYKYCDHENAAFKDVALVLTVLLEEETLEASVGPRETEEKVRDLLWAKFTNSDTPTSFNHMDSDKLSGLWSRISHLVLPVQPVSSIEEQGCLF
# Chain of Neurogenic locus notch homolog protein 2 (Homo sapiens) (Q04721 whole entry, looked up, canonical isoform): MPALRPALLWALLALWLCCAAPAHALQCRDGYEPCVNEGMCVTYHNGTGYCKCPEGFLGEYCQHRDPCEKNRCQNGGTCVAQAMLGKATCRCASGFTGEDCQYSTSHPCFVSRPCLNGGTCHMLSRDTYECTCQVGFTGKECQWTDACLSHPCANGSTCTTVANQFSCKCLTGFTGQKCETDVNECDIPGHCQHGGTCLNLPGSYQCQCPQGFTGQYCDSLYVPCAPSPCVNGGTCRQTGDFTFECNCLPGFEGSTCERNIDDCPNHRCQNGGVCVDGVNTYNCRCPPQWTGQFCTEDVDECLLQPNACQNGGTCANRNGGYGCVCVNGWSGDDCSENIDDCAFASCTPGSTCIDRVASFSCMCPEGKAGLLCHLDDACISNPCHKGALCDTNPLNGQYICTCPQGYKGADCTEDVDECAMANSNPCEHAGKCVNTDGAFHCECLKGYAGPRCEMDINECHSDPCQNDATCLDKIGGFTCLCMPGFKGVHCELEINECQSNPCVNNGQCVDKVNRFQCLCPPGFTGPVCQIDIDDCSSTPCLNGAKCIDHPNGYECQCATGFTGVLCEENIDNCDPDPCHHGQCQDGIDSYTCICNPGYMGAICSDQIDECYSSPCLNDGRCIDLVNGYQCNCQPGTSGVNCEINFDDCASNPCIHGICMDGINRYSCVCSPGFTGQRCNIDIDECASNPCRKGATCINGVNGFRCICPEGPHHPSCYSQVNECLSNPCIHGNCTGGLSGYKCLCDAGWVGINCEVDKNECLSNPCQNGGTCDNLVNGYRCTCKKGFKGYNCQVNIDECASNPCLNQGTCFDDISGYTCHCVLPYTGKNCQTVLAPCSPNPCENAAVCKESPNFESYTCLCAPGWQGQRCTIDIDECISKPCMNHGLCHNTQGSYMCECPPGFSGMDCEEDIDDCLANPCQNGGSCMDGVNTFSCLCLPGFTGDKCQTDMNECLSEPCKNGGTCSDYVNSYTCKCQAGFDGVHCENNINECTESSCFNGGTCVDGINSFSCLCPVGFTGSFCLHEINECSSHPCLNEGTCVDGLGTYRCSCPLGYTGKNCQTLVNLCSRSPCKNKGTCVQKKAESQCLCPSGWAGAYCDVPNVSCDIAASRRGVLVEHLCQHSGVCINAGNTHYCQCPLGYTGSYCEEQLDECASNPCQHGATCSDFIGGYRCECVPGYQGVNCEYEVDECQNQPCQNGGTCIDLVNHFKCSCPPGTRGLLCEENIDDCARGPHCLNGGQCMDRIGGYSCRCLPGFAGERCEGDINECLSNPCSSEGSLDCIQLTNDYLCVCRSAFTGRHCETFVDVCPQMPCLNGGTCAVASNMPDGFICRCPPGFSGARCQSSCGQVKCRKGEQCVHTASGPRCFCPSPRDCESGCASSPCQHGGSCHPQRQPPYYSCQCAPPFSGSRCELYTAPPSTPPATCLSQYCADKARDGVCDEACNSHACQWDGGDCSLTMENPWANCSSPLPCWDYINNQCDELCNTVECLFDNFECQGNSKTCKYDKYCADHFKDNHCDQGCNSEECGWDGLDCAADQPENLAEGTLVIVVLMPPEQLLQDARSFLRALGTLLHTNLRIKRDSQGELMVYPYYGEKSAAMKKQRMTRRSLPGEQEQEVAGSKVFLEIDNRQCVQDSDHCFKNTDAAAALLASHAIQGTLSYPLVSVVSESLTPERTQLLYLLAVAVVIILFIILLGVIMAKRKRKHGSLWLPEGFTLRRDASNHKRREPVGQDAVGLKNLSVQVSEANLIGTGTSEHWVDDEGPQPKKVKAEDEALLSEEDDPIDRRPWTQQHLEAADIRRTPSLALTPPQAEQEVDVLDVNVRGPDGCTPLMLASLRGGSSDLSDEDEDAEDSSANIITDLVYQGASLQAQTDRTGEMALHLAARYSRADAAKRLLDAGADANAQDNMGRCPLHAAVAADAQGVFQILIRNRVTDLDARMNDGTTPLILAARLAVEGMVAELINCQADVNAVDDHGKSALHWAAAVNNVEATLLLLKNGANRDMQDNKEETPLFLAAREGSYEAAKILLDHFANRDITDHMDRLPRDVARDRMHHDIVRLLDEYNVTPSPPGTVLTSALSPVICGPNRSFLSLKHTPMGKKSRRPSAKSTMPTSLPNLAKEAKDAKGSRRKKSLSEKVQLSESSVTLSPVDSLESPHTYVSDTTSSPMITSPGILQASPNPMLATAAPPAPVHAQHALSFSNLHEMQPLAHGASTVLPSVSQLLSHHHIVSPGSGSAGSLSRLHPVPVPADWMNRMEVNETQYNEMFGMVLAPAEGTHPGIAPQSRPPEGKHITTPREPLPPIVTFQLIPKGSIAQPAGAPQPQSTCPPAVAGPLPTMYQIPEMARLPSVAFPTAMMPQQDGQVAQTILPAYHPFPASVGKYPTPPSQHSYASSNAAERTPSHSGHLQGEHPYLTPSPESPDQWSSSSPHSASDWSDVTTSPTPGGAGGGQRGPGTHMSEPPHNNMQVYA
SMILES,composite z-score [1],composite z-score [2],composite z-score [3],composite z-score [4],composite z-score [5],composite z-score [6],composite z-score [7],z-score [8],composite z-score [9],composite z-score [10],composite z-score [11],z-score [12],z-score [13],z-score [14],composite z-score [15],z-score [16],composite z-score [17],composite z-score [18],composite z-score [19],composite z-score [20]
C/C(=N\O)C(=O)NCCCCCNC(=O)OCc1ccccc1,-0.286,0.135,-0.0711,0.418,0.475,0.0391,0.619,0.725 (inactive),0.271,-0.226,-0.214,-0.286 (inactive),-0.966 (inactive),-1.27 (inactive),0.63,2.03 (inactive),-0.0741,0.65,0.996,0.0221
O=C1O[C@H](c2ccccc2)[C@H](c2ccccc2)N2[C@H]1[C@@H](C(=O)NC[C@H](O)c1ccccc1)[C@]1(C(=O)Nc3ccc(C#CC4=CCCCC4)cc31)[C@H]2c1ccc(OCCO)cc1,0.0854,0.21,-0.0579,0.423,1.04,0.413,1.02,0.315 (inactive),0.681,0.136,1.55,2.99 (inactive),1.64 (inactive),4.01 (inactive),1.85,-0.422 (inactive),-0.104,0.691,1.11,-0.0494
Cc1ccc(S[C@]2(C(=O)NCCN3CCOCC3)CC(=O)N(C3Cc4ccccc4C3)[C@@H]2c2ccc(CO)cc2I)cc1,1.1,0.677,-0.19,-0.761,-1.11,1.69,0.544,-0.974 (inactive),0.336,-0.0994,1.01,-2.08 (inactive),-5.05 (inactive),0.401 (inactive),1.96,1.75 (inactive),0.366,-1.62,-0.484,-0.204
COCCOC(=O)N1C(=O)[C@@]2(c3cc(C#CCCO)ccc31)[C@H](c1ccc(OCCO)cc1)N1[C@H](c3ccccc3)[C@H](c3ccccc3)OC(=O)[C@H]1[C@@H]2C(=O)NC[C@H](O)c1ccccc1,-0.484,1.04,-0.0628,0.889,1.4,1.12,1.25,0.504 (inactive),0.788,0.152,1.54,1.99 (inactive),1.98 (inactive),5.45 (inactive),2.54,1.3 (inactive),-0.116,1.6,1.07,-0.0286
O=C1OCC=C[C@H]2OC34C=CCN(Cc5ccccc5)C(=O)[C@H]3N(CCCCCO)C(=O)[C@@H]4[C@@H]12 (stereo not given in full),1.67,-0.0288,-0.187,-0.179,-1.38,1.13,0.631,0.443 (inactive),-0.594,-0.216,-0.702,-0.524 (inactive),-1.06 (inactive),-0.368 (inactive),1.06,2.33 (inactive),0.0282,-1.5,-0.911,-0.358
CO[C@H]1COC(=O)[C@@H](Cc2ccccc2)NC(=O)[C@@H](C)COC(=O)CC=C[C@@H]1C,-0.533,0.806,-0.142,-0.0799,-0.172,-0.923,-0.294,0.0824 (inactive),-0.0629,-0.0994,0.633,-0.236 (inactive),-0.669 (inactive),-0.555 (inactive),-1.09,0.395 (inactive),-0.202,1.48,0.269,-0.096
CCN1C(C)=C(C(=O)OC)[C@@H](c2ccccc2)N2C(=O)[C@@]3(C(=O)OC)O[C@@]12[C@@H]1C(=O)N(C)C(=O)[C@@H]13,-0.217,0.139,-0.0125,0.735,0.949,0.825,1.18,-1.36 (inactive),0.264,-0.0994,0.962,-0.444 (inactive),-0.76 (inactive),1.74 (inactive),1.44,-0.0517 (inactive),-0.122,0.584,0.333,0.0692
COc1ccc(-c2ccccc2[C@@H]2N[C@H](C(=O)O)CC[C@H]2C)cc1,-0.285,-0.0323,-0.132,0.277,0.244,-0.233,0.424,-0.438 (inactive),0.0952,-0.134,-0.408,-0.306 (inactive),-0.572 (inactive),0.492 (inactive),0.47,0.189 (inactive),-0.05,0.412,0.412,0.0068
CO[C@H]1COC(=O)CC=C[C@H](C)[C@@H](OC)COC(=O)CC=C[C@@H]1C,-0.623,1.7,-0.0775,0.227,-0.209,-0.768,0.692,-1.12 (inactive),-0.055,-0.0994,0.656,-0.49 (inactive),-1.5 (inactive),-0.98 (inactive),-0.787,0.898 (inactive),-0.169,0.764,-0.119,-0.0273
Cc1ccccc1C(O)C1C=CC2C(=O)N(c3ccccc3)C(=O)C2N1Nc1ccc(C#N)cc1 (stereo not given),0.834,1.46,0.429,1.15,1.63,1.91,1.25,-1.25 (inactive),1.96,-0.111,1.51,0.907 (inactive),1.85 (inactive),3.52 (inactive),2.89,0.478 (inactive),0.854,0.247,1.07,0.413
